Data: PubChem BioAssay (NCI)
Compounds without any hit were thinned out: in the full panel of roughly 79,000, 15% have a hit. A number with no mark means an inactive call. Activity calls are given as the source filed them. Rule as the data show it: active = growth inhibition above about 70%; inactive = the rest.

How the values were obtained:
[1] = NCI Yeast Anticancer Drug Screen. Data for the rad50 strain (AID 155);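 also: 0% = growth of vehicle-only cultures of the same strain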; conditions: S. cerevisiae rad50 strain growth inhibition, active compounds read high
How it was run: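 Growth of the mutant yeast was measured after compound exposure and referenced to vehicle-treated cultures.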

[2] = NCI Yeast Anticancer Drug Screen. Data for the mec2-1 strain (AID 157); conditions: S. cerevisiae mec2-1 strain, active compounds read high
How it was run: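 Mutant yeast (mec2-1) grown with compound; growth inhibition relative to vehicle control reported.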

[3] = NCI Yeast Anticancer Drug Screen. Data for the sgs1 mgt1 strain (AID 161);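 also: 0% = growth of cultures given vehicle only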; conditions: S. cerevisiae sgs1 mgt1 strain, active compounds read high
How it was run: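 Yeast cells carrying a defined DNA-repair defect were exposed to test compounds. Growth inhibition was measured relative to vehicle-treated controls.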

[4] = NCI Yeast Anticancer Drug Screen. Data for the cln2 rad14 strain (AID 165);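 also: 0% = growth equal to vehicle treated cultures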; conditions: S. cerevisiae cln2 rad14 strain, active compounds read high
How it was run: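 Readout is yeast growth inhibition versus vehicle-treated controls, using a strain with cln2 and rad14 alterations exposed to compound.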

[5] = NCI Yeast Anticancer Drug Screen. Data for the bub3 strain (AID 167); conditions: S. cerevisiae bub3 mutant strain, active compounds read high
How it was run: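 Whole-cell yeast assay. The mutant strain was incubated with compounds, and growth inhibition was determined by comparison with vehicle-treated cells.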

[6] = NCI Yeast Anticancer Drug Screen. Data for the mlh1 rad18 strain (AID 175); conditions: S. cerevisiae mlh1 rad18 strain growth inhibition, active compounds read high
How it was run: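 Genetically defined yeast (DNA repair-deficient) exposed to compounds; growth inhibition determined relative to vehicle.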

[7] = at 5.0 µM (retest, dose inferred, filed as 0.5)
[8] = at 50.0 µM (retest, dose inferred, filed as 5.0)

Row | Compound | growth inhibition [1, 7] | growth inhibition [1, 8] | growth inhibition ([1]; at 50.0 µM) | growth inhibition [2, 7] | growth inhibition [2, 8] | growth inhibition ([2]; at 50.0 µM) | growth inhibition [3, 7] | growth inhibition [3, 8] | growth inhibition ([3]; at 50.0 µM) | growth inhibition [4, 7] | growth inhibition [4, 8] | growth inhibition ([4]; at 50.0 µM) | growth inhibition [5, 7] | growth inhibition [5, 8] | growth inhibition ([5]; at 50.0 µM) | growth inhibition [6, 7] | growth inhibition [6, 8] | growth inhibition ([6]; at 50.0 µM)
1 | Cn1cc(NC(=O)c2cc(NC(=O)CCCCCCCCC(=O)Nc3cc(C(=O)Nc4cc(C(=O)NCCC(N)N)n(C)c4)n(C)c3)cn2C)cc1C(=O)NCCC(=N)N | 83% (active) | 98% (active) | 89.8% (active) | 87% (active) | 98% (active) | 90.8% (active) | 80% (active) | 99% (active) | 91.5% (active) | 45% | 95% (active) | 88% (active) | 86% (active) | 98% (active) | 91.5% (active) | 88% (active) | 97% (active) | 90% (active)
2 | CCCCCCCN=C(N)c1ccc(C(=O)OCc2ccccc2)cc1 | 1% | 86% (active) | 99.5% (active) | -12% | 76% (active) | 99.8% (active) | 5% | 95% (active) | 99.8% (active) | -2% | 80% (active) | 99.4% (active) | 0% | 77% (active) | 99.4% (active) | 6% | 94% (active) | 99.7% (active)
3 | O=C(CC1(O)C(=O)Nc2c(Cl)ccc(Cl)c21)c1ccc(Cl)cc1Cl (stereo not given) | 25% | 25% | 91.6% (active) | 13% | 13% | 90.7% (active) | 18% | 18% | 90.8% (active) | -6% | -6% | 91.3% (active) | -2% | -2% | 93.7% (active) | 19% | 19% | 92.2% (active)
4 | O=C(Cc1ccc2c(c1)OCO2)c1ccc(O)cc1O | 6% | 84% (active) | 97.4% (active) | 1% | 93% (active) | 98.4% (active) | 9% | 85% (active) | 96.7% (active) | 6% | 84% (active) | 96.1% (active) | 10% | 90% (active) | 97.2% (active) | 5% | 88% (active) | 96.5% (active)
5 | C[C@@]12C(=O)OC(=O)[C@]1(C)[C@H]1CC[C@@H]2O1 | 96% (active) | 98% (active) | 93.2% (active) | 94% (active) | 99% (active) | 94.2% (active) | 97% (active) | 97% (active) | 93.3% (active) | 78% (active) | 98% (active) | 91.8% (active) | 70% (active) | 99% (active) | 92.8% (active) | 96% (active) | 98% (active) | 92.5% (active)
6 | CCC(c1ccc(O)c(C2CCCCC2)c1)C(CC)c1ccc(OC(=O)c2ccccc2)c(C2CCCCC2)c1 (stereo not given) | 0% | -2% | -16.8% | -21% | 10% | -10.8% | -11% | 11% | -17.1% | -4% | -8% | 26.8% | 0% | -6% | 1.15% | -14% | -9% | -8.9%
7 | CC(=O)O[C@H]1CC[C@]2(C)C3=CC[C@]4(C)[C@@H](C(C)=O)CC[C@H]4[C@@]34C=C[C@]2(C1)C1C(=O)OC(=O)C14 (stereo not given in full) | 2% | 2% | 58.2% | 2% | 6% | 20.7% | 1% | 7% | 29.4% | 4% | 4% | -24% | 3% | 4% | 56.9% | -20% | -26% | 70.8% (active)
8 | Cc1cc(N(CCC#N)CCC#N)ccc1/C(N=Nc1cccc([N+](=O)[O-])c1)=N/NC(=O)c1cc(Cl)ccc1O | 8% | 47% | 63.4% | 8% | 25% | 47% | 9% | 49% | 66% | -1% | 28% | 23.9% | 8% | 58% | 79.3% (active) | 12% | 29% | 31.9%
9 | CC(C)N(CN1C(=O)N/C(=C/c2cccc(/C=C3/NC(=O)N(CN(C(C)C)C(C)C)C3=O)c2)C1=O)C(C)C | 7% | 8% | 21% | -15% | -11% | 2.95% | -1% | 3% | -2.5% | -19% | -15% | 63.4% | 12% | 30% | 17.6% | 7% | 8% | -4.65%
10 | Cc1c2c(c(C)c3ccncc13)S(=O)(=O)c1ccccc1-2 | 88% (active) | 87% (active) | 94.3% (active) | 52% | 69% | 36.2% | 38% | 65% | 55.3% | 39% | 36% | 28.9% | 41% | 33% | 55% | 75% (active) | 85% (active) | 79.9% (active)
